In PubChem BioAssay one finds composite z-score and z-score data, which are given here for four molecules.

Molecules are shown by their SMILES. Calls of active or inactive are those of the source. Unless noted, how the calls were made is not given here.

Assay [1] concerns Wnt5a (protein binding on small-molecule microarray). In words: small molecules binding Wnt5a protein – biophysical, small-molecule microarray, 635/667 nm fluorescence, primary screen (AID 1142).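 Further: fluorescence read at 667 nm with signal to noise per printed feature.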 The following applies: 635 nm fluorescence, higher = more signal.
Assay [2] is described as follows: ATP-based viability of Huh7 replicon cells – cell-based, CellTiter-Glo luminescence, basal, 48 h, cytotoxicity control for HCV replication inhibitor project, primary screen (AID 1143).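 Further: Huh7 hepatoma cells carrying a hepatitis C replication reporter with no stimulus; test concentration not given here.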 Particulars: higher = more signal, called active from +8 up or from −8 down.
Assay [3] is described as follows: Pseudomonas biofilm growth suppression – PAO1 strain, BacTiter-Glo luminescence, LB-PBS, primary screen (AID 1144). The following applies: P. aeruginosa PAO1 biofilm, 12 h, higher = more signal.
Assay [4] in a line: basal CRE-LacZ reporter activity in PC12 – cell-based, unstimulated, primary screen (AID 1145). Particulars: no forskolin, luminescence, 4.5 h, higher = more signal, called active from +8 up or from −8 down.
Assay [5] in a line: forskolin-driven CRE-LacZ activity in PC12 – cell-based, CRE-LacZ reporter, forskolin-stimulated, primary screen (AID 1146).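 Further: PC12 cells with 6xCRE LacZ reporter stimulated by forskolin 10 µM; beta-galactosidase reporter signal reflecting CREB driven transcription.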 The following applies: luminescence, 4.5 h, higher = more signal, called active from +8 up or from −8 down.
Assay [6] deals with Streptavidin (Streptomyces avidinii) (UniProt P22629). In words: compounds binding control protein streptavidin – biophysical, small-molecule microarray, 635/667 nm fluorescence, artefact control for SMM compound annotation, primary screen (AID 1147).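 Further: signal reflects streptavidin binding to arrayed compounds as a control protein.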 Particulars: higher = more signal.
Chain of Streptavidin (Streptomyces avidinii) (P22629 whole entry, looked up): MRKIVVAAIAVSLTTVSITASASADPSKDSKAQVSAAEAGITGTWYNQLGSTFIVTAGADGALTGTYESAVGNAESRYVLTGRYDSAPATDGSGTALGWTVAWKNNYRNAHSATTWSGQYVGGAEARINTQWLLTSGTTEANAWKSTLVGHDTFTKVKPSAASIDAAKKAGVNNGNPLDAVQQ
Assay [7] in a line: probe aInhba binding on compound microarray – biochemical, small-molecule microarray, 635/667 nm fluorescence, primary screen (AID 1148).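 Further: score merges 667nm spot fluorescence with signal-to-noise for antibody binding to printed compounds.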 The following applies: higher = more signal.
Assay [8] deals with Torsin-1A (Homo sapiens) (UniProt O14656). In words: TOR1A wild-type binding on microarray – cell lysate, small-molecule microarray, lysate, 635/667 nm, primary screen (AID 1149). The following applies: COS7 hTOR1A-WT lysate, 635 nm fluorescence, higher = more signal.
Chain of Torsin-1A (Homo sapiens) (O14656 whole entry, looked up): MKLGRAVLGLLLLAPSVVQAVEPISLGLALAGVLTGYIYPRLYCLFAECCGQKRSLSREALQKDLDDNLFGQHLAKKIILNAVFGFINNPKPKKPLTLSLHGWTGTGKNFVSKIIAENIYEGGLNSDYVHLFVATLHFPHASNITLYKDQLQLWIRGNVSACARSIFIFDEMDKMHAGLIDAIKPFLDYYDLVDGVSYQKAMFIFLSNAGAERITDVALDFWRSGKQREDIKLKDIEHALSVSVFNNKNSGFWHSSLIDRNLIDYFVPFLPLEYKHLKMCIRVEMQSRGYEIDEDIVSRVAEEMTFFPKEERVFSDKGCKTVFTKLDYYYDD
The target is the same in assay [9]. In words: torsin A mutant lysate binding on microarrays – cell lysate, small-molecule microarray, COS7 lysate, 635/667 nm fluorescence, primary screen (AID 1150).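 Further: score pools 667 nm emission and signal to noise measuring lysate protein binding.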 Particulars: COS7 hTOR1A mutant lysate, 635 nm fluorescence, higher = more signal.
In assay [10] the test system is Sonic hedgehog protein (Shh). In words: Sonic hedgehog microarray binding compounds – biochemical, small-molecule microarray, 635/667 nm fluorescence, primary screen (AID 1151).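 Further: Shh protein binding to compounds spotted on small-molecule microarray slides; score combines spot fluorescence intensity with signal-to-noise across triplicate slides.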 Particulars: 635 nm fluorescence, higher = more signal.
Assay [11] is described as follows: optical density shifts of acrAB sulA E. coli – strain DRC41, OD650, 48 h, E. coli filamentation inducer project, primary screen (AID 1152).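 Further: E. coli MC1000 strain DRC41 lacking acrAB efflux pump and sulA.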 The following applies: higher = more signal, called active from +8 up or from −8 down.
Assay [12] is described as follows: probe aLefty1 binding on compound microarray – biochemical, small-molecule microarray, 635/667 nm fluorescence, primary screen (AID 1153).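 Further: score merges spot fluorescence with signal-to-noise ratio from the scanned slide images.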 Particulars: higher = more signal.
Assay [13] can be described thus: plasmodial surface anion channel blockers, osmotic lysis – cell-based, P. falciparum Indochina, OD700, 1 h, primary screen (AID 1154). Particulars: P. falciparum Indochina infected RBC osmotic lysis, higher = more signal, called active from +8 up or from −8 down.
A short description of assay [14]: plasmodial surface anion channel blockers, osmotic lysis – cell-based, P. falciparum Indochina, OD700, 2 h, primary screen (AID 1155).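 Further: lysis reports solute entry through the parasite surface anion channel PSAC.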 The following applies: P. falciparum Indochina infected erythrocytes, higher = more signal, called active from +8 up or from −8 down.
Assay [15] is described as follows: changes in parasitized red cell lysis, either direction – P. falciparum Indochina, OD700, 3 h, PSAC antagonist project, primary screen (AID 1156). The following applies: P. falciparum-infected erythrocytes, osmotic lysis, higher = more signal, called active from +8 up or from −8 down.
Assay [16] in a line: plasmodial surface anion channel blockers, osmotic lysis – cell-based, P. falciparum Indochina, OD700, 18 h, primary screen (AID 1157). Particulars: P. falciparum Indochina infected erythrocytes, osmotic lysis OD700, 18 h; higher = more signal, called active from +8 up or from −8 down.
Assay [17] in a line: S6 kinase pathway phospho-S6 level changes – cell-based, A549, cytoblot, luminescence, serum-stimulated, primary screen (AID 1158).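 Further: serum-stimulated A549 lung adenocarcinoma cells; signal is phosphorylated S6 detected by cytoblot immunostaining with HRP secondary.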 The following applies: 5 h, higher = more signal.
The target of assay [18] is NADPH oxidase 2 (Homo sapiens) (UniProt P04839). As to the kind of experiment: compounds shifting NOX2 Amplex Red fluorescence – cell-based, HEK293-NOX2, PMA-stimulated, NOX inhibitor project, primary screen (AID 1159). Further: test concentration not given here. The following applies: 45 min, higher = more signal, called active from +8 up or from −8 down.
Chain of NADPH oxidase 2 (Homo sapiens) (P04839 whole entry, looked up): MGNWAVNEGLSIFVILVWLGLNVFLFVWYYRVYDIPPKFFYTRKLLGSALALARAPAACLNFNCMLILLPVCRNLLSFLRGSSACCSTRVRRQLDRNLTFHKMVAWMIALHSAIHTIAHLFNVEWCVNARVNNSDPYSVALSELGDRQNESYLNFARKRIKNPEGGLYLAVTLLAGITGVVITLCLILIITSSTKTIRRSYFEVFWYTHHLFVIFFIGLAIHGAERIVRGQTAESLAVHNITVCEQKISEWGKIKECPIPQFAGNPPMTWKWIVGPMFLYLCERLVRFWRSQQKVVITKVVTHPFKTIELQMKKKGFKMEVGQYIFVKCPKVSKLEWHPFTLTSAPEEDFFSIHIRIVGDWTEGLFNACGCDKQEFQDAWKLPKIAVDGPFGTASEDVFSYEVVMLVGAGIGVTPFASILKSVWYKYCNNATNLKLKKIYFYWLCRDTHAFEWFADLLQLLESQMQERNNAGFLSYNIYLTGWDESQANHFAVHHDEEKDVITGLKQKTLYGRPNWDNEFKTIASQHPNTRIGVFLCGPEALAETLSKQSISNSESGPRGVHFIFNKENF
In assay [19] the target is NADPH oxidase 4 (Homo sapiens) (UniProt Q9NPH5). In words: compounds shifting NOX4 Amplex Red fluorescence – cell-based, HEK293-NOX4, tetracycline-induced, NOX inhibitor project, primary screen (AID 1160). The following applies: HEK293-NOX4, Amplex Red H2O2 fluorescence, 45 min; higher = more signal, called active from +8 up or from −8 down.
Chain of NADPH oxidase 4 (Homo sapiens) (Q9NPH5 whole entry, looked up): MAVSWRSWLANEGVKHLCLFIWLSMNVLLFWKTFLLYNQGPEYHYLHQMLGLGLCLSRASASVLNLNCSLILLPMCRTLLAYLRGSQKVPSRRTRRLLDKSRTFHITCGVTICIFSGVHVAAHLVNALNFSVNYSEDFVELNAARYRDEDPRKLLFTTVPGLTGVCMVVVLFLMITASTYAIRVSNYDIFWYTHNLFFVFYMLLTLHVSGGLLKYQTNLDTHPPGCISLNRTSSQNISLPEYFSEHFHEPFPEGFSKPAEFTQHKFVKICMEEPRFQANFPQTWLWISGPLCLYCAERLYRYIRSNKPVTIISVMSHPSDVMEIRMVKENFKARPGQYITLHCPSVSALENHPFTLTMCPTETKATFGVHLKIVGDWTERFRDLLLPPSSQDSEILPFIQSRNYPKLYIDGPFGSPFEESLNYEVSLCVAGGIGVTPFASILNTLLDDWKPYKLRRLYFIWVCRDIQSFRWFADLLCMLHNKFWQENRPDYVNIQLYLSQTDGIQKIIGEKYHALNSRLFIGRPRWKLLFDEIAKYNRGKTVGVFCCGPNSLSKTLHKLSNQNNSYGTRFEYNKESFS
The target of assay [20] is NADPH oxidase 5 (Homo sapiens) (UniProt Q96PH1). In words: compounds shifting NOX5 Amplex Red fluorescence – cell-based, HEK293-NOX5, NOX inhibitor project, primary screen (AID 1161). The following applies: HEK293-NOX5, ionomycin, 45 min, higher = more signal.
Chain of NADPH oxidase 5 (Homo sapiens) (Q96PH1 whole entry, looked up): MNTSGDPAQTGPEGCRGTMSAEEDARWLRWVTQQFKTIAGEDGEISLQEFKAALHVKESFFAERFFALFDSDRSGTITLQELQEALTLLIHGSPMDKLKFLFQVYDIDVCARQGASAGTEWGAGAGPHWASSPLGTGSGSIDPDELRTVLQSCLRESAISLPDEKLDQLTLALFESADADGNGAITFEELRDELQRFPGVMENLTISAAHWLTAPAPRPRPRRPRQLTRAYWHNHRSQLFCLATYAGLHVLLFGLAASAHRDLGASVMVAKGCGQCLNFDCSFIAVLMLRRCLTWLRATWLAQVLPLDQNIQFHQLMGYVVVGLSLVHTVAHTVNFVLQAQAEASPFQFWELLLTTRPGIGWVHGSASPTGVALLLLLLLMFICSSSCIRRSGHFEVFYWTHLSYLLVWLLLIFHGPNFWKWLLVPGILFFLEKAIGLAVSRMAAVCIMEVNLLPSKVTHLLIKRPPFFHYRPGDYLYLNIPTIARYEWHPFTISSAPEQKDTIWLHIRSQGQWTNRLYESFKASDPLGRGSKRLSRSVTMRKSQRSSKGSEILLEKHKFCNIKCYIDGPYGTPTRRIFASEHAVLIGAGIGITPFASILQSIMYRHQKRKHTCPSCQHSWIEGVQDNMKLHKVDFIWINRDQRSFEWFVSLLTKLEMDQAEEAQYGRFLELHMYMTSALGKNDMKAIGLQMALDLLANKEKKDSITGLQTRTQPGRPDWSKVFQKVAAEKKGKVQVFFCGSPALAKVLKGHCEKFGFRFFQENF

Turning to `CC(C)CON=C1C[C@@H](O)[C@@H](O)[C@@H]2[C@@H]3C(=O)N(Cc4ccc5c(c4)OCO5)C(=O)[C@@H]3CC[C@@H]12`, the composite z-score is 0.199 in [1]; 0.289 in [6]; -0.0645 in assay [7]; -0.515 with Torsin-1A (Homo sapiens) [8]; 0.203 with Torsin-1A (Homo sapiens) [9]; 0.108 in assay [10]. For the same molecule, the composite z-score in [12] is -0.28. Also, the z-score was -0.415 (inactive) in assay [2]; -0.488 (inactive) in assay [3]; 0.241 (inactive) in assay [4]; 0.384 (inactive) in assay [5]; -0.0395 (inactive) in assay [11]; 7.64 (inactive) in assay [13]. Further, the z-score was 0.859 (inactive) in assay [14]; -0.0127 (inactive) in assay [15]; 0.548 (inactive) in assay [16]; -0.333 in [17]; -0.569 (inactive) in assay [18]; 0.409 (inactive) in assay [19]. In [20], the z-score came out at 0.443.
As for `CC(CCC(=O)OC[C@H]1O[C@H](C#Cc2ccccc2)C=C[C@@H]1Oc1ccc(C)cc1)=NOC(C)CN1CCCCc2nc(C)c(C)cc21` (stereo not given in full), the composite z-score is -0.271 in [1]; -0.0512 in assay [6]; -0.246 in assay [7]; -0.453 with Torsin-1A (Homo sapiens) [8]; -0.269 in the assay with Torsin-1A (Homo sapiens) [9]; 0.517 in assay [10]. The same molecule came in with a composite z-score in [12] of -0.191. Moreover, the z-score is -1.13 (inactive) in [2]; 0.455 (inactive) in assay [3]; -0.561 (inactive) in assay [4]; 1.1 (inactive) in assay [5]; -0.131 (inactive) in assay [11]; 4.27 (inactive) in assay [13]. For the same molecule, the z-score in assay [14] is 0.459 (inactive); in assay [15] it was 0.983 (inactive); in assay [16], 0.662 (inactive); in assay [17], -0.487; in assay [18], -0.802 (inactive); in [19], -0.341 (inactive). The z-score in [20] was -0.461.
For `CCOC(=O)[C@H](Cc1ccccc1)NC(=O)CCC1CC(OC(=O)NCc2ccc3c(c2)OCO3)CC2(CCCC(COC(=O)NCCc3ccc(Cl)cc3)O2)O1` (stereo not given in full), the composite z-score in [1] was 0.0468; in assay [6], 1.14; in assay [7] it was -0.0221; with Torsin-1A (Homo sapiens) [8], 0.147; in the assay with Torsin-1A (Homo sapiens) [9], 0.214; in assay [10] it was 1.11. In addition, the composite z-score in [12] was -0.281. Also, the z-score in [2] was -1.42 (inactive); in assay [3], -1.89 (inactive); in assay [4], -0.0696 (inactive); in assay [5], -0.71 (inactive); in assay [11] it was -0.393 (inactive); in assay [13], 1.44 (inactive). For the same molecule, the z-score in assay [14] was -0.0302 (inactive); in assay [15], -0.249 (inactive); in assay [16], -0.741 (inactive); in [17], 1.51; in [18] it was -0.194 (inactive); in assay [19], 0.396 (inactive). For the same molecule, the z-score in assay [20] was 1.63.
With `O=C1C[C@@H](O)[C@@H](O)[C@@H]2[C@@H]3C(=O)N(c4ccc(F)cc4F)C(=O)[C@@H]3CC[C@H]12`, the composite z-score in assay [1] is 0.0583; in assay [6], 0.234; in assay [7] it was -0.101; with Torsin-1A (Homo sapiens) [8], 0.403; with Torsin-1A (Homo sapiens) [9] it was 0.302; in assay [10] it was 1.09. This molecule yielded a composite z-score in assay [12] of -0.147. Also, the z-score in assay [2] was -1.24 (inactive); in assay [3], 0.0279 (inactive); in assay [4], 0.064 (inactive); in assay [5], -0.13 (inactive); in assay [11], -0.706 (inactive); in assay [13] it was -0.0503 (inactive). Moreover, the z-score in assay [14] was 0.0554 (inactive); in assay [15] it was -0.737 (inactive); in [16], 0.06 (inactive); in assay [17], 0.0123; in assay [18] it was 1.09 (inactive); in [19], 0.366 (inactive). In addition, in [20], the z-score is -0.158.
